From PubChem BioAssay
Activity calls are given as the source filed them.

Key:
[1] = test system: Plasmodium falciparum Sir2 (PF13_0152, Sir2A); assay: pfSir2 binders on small-molecule microarrays, primary screen, biochemical, small-molecule microarray, 635 nm fluorescence (AID 1098); conditions: small-molecule microarray binding, fluorescence 635 nm; higher = more signal;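 also: score merges spot fluorescence intensity with its signal-to-noise ratio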
[2] = small-molecule microarray binders of probe aDKK1, primary screen, biochemical, biotinylated probe, 635/667 nm fluorescence (AID 1099); conditions: higher = more signal;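 also: score merges 667nm spot fluorescence with signal to noise across triplicate slides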
[3] = small-molecule microarray binders of probe aCHRDL2, primary screen, biochemical, biotinylated probe, 635/667 nm fluorescence (AID 1100); conditions: higher = more signal
[4] = splicing luciferase reporter signal modulators, primary screen, spliceosome inhibition project, cell-based, HEK293, splice +/- reporter (AID 1101); conditions: luminescence, 24 h, higher = more signal, called active from +8 up or from −8 down;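 also: HEK293 cells carrying a splicing-competent luciferase reporter gene; test concentration not given here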
[5] = target: Fibroblast growth factor 10 (Homo sapiens) (UniProt O15520); assay: FGF10 binders on small-molecule microarrays, primary screen, biochemical, small-molecule microarray, 635 nm fluorescence (AID 1102); conditions: FGF10 binding, fluorescence 635 nm, higher = more signal
Chain of Fibroblast growth factor 10 (Homo sapiens) (O15520 whole entry, looked up): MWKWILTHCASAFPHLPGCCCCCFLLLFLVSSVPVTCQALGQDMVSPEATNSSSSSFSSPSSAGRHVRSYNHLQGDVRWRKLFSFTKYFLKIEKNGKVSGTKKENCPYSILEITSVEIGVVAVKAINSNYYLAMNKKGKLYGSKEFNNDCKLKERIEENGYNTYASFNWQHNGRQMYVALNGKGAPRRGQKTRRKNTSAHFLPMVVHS

[6] = test system: glycogen synthase kinase-3 (GSK3A per assay name; protocol says GSK3B); assay: GSK3 binders on small-molecule microarrays, primary screen, biochemical, small-molecule microarray, 635 nm fluorescence, GSK3A (AID 1103); conditions: small-molecule microarray binding, fluorescence 635 nm; higher = more signal; also: the record names both GSK3A and GSK3B
[7] = target: Epidermal growth factor receptor (Homo sapiens) (UniProt P00533); assay: EGFR binders on small-molecule microarrays, primary screen, biochemical, small-molecule microarray, 635 nm fluorescence (AID 1104); conditions: EGFR binding, higher = more signal;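 also: score merges 667 nm emission intensity with spot signal to noise over triplicate slides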
Chain of Epidermal growth factor receptor (Homo sapiens) (P00533 whole entry, looked up): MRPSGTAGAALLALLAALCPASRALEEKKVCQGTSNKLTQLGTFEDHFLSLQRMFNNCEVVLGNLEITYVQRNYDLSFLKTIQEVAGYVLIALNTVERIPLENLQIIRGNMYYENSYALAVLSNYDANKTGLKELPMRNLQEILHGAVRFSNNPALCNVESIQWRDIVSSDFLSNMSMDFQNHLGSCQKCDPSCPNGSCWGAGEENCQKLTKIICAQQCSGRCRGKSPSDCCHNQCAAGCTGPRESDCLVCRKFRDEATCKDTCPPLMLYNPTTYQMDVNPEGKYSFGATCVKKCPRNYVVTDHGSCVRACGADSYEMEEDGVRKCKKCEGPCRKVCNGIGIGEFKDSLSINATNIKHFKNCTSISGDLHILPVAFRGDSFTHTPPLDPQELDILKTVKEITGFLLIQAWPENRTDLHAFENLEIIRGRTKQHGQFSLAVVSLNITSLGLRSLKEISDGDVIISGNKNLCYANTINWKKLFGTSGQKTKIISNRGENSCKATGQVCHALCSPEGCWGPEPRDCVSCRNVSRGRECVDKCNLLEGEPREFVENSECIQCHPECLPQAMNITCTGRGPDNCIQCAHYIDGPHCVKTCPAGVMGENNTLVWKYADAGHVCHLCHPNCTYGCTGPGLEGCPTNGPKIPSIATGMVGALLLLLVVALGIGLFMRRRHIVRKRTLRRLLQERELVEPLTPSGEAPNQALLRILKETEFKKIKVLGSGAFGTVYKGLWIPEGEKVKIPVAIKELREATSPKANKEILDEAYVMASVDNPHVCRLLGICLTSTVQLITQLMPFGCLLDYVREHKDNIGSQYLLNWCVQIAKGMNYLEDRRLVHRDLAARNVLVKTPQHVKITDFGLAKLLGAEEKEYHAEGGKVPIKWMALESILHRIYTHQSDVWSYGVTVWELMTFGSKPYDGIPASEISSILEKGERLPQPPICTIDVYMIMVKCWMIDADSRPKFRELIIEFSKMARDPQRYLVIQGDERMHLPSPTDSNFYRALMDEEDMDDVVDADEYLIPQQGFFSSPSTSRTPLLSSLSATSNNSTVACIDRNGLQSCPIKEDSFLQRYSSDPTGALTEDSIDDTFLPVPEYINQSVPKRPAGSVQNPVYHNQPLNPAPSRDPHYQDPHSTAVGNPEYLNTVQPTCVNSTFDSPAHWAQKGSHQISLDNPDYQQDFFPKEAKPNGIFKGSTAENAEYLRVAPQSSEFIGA

[8] = target: Follistatin-related protein 3 (Homo sapiens) (UniProt O95633); assay: FSTL3 binders on small-molecule microarrays, primary screen, biochemical, small-molecule microarray, 635 nm fluorescence (AID 1105); conditions: FSTL3 binding, higher = more signal;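 also: score merges emission near 667 nm and signal to noise per printed spot across three slides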
Chain of Follistatin-related protein 3 (Homo sapiens) (O95633 whole entry, looked up): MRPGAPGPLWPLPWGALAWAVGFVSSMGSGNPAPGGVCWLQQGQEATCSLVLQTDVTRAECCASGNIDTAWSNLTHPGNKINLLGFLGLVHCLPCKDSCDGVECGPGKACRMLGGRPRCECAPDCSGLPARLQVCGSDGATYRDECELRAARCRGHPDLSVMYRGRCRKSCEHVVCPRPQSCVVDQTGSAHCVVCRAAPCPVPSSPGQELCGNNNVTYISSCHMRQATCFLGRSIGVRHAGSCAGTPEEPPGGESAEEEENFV

[9] = target: Dickkopf-related protein 1 (Homo sapiens) (UniProt O94907); assay: DKK1 binders on small-molecule microarrays, primary screen, biochemical, small-molecule microarray, 635 nm fluorescence scan (AID 1106); conditions: DKK1 binding, higher = more signal;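 also: score merges emission near 667 nm with signal to noise over three replicate slides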
Chain of Dickkopf-related protein 1 (Homo sapiens) (O94907 whole entry, looked up): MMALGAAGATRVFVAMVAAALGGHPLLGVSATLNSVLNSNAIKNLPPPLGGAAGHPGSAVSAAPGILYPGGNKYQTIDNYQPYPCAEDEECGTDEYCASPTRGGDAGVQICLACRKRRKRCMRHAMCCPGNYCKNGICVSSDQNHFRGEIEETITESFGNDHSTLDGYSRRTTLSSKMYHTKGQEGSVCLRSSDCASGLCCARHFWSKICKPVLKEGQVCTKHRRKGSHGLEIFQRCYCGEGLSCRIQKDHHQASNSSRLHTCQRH

[10] = test system: Inhibin beta A chain (activin A); assay: INHBA (activin A) binders on microarrays, primary screen, biochemical, small-molecule microarray, 635 nm fluorescence scan (AID 1107); conditions: small-molecule microarray binding, higher = more signal;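 also: mouse activin A protein probed at 4.33 µg/mL on printed slides; score merges bound-protein fluorescence near 667 nm with spot signal-to-noise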
[11] = test system: Human papillomavirus type 1a protein E7 (residues 44-93); assay: HPV1a E7 fragment binders on microarrays, primary screen, biochemical, small-molecule microarray, residues 44-93, 635 nm fluorescence (AID 1108); conditions: small-molecule microarray binding, fluorescence 635 nm; higher = more signal;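 also: E7 fragment applied at 1 µg/mL in TBST for 1 h at 4 C; score combines spot fluorescence with its signal to noise ratio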
[12] = modulators of HCV replicon luciferase signal, primary screen, HCV replication inhibitor project, Huh7 cells, luciferase reporter (AID 1109); conditions: 48 h, higher = more signal;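 also: huh7 hepatoma cells harbouring a luciferase neomycin HCV replicon reporter; luciferase luminescence as measure of HCV replicon replication; test concentration not given here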
[13] = target: Left-right determination factor 2 (Homo sapiens) (UniProt O00292); assay: LEFTY2 binders on small-molecule microarrays, primary screen, biochemical, small-molecule microarray, 635 nm fluorescence scan (AID 1110); conditions: LEFTY2 binding, higher = more signal
Chain of Left-right determination factor 2 (Homo sapiens) (O00292 whole entry, looked up): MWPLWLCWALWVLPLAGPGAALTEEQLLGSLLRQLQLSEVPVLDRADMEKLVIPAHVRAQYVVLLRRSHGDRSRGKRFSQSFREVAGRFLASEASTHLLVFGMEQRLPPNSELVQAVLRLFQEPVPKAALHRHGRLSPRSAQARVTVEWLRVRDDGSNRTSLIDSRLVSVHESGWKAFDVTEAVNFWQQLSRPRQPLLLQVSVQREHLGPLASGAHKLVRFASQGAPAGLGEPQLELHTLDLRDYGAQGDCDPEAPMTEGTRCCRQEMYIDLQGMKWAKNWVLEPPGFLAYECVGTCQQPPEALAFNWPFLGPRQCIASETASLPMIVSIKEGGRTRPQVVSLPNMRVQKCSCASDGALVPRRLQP

[14] = target: Calmodulin-1 (Homo sapiens) (UniProt P0DP23); assay: CALM1 binders on microarrays, EGTA buffer, profiling panel, biochemical, small-molecule microarray, Cy5-labelled CALM1 (AID 1111); conditions: Cy5-CALM1 binding fluorescence, higher = more signal;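 also: labelled calmodulin applied in Tris saline Tween buffer holding calcium plus EGTA and DTT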
[15] = target: Calmodulin-1 (Homo sapiens) (UniProt P0DP23); assay: calcium-bound CALM1 binders on microarrays, profiling panel, artefact control for SMM control-protein annotation, biochemical, small-molecule microarray, Cy5-labelled CALM1, plus calcium (AID 1112); conditions: Cy5-CALM1 binding fluorescence, higher = more signal;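 also: score merges spot fluorescence with signal to noise from triplicate slides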
[16] = small-molecule microarray binders of probe aWnt5a, primary screen, biochemical, biotinylated probe, 635/667 nm fluorescence (AID 1113); conditions: higher = more signal;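 also: score merges 667 nm fluorescence intensity with signal-to-noise per printed feature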
[17] = small-molecule microarray binders of probe aShh, primary screen, biochemical, biotinylated probe, 635/667 nm fluorescence (AID 1114); conditions: higher = more signal;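 also: probe is biotin-labelled aShh protein from a stem cell growth factor screen; measures binding of labelled protein to compounds printed on the slide; score merges feature fluorescence at 667 nm with signal-to-noise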
[18] = small-molecule microarray binders of probe aNog, primary screen, biochemical, biotinylated probe, 635/667 nm fluorescence (AID 1115); conditions: higher = more signal;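 also: probe is biotinylated aNog protein used at 0.15 µg/mL for 1 h at 4 C; z-score combines 667 nm fluorescence of each spot with its signal to noise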
[19] = target: Torsin-1A-interacting protein 1 (Homo sapiens) (UniProt Q5JTV8); assay: LAP1 binders from COS7 cell lysate, primary screen, small-molecule microarray, 635/667 nm fluorescence (AID 1116); conditions: COS7-hLAP1 lysate binding, 635 nm fluorescence, higher = more signal
Chain of Torsin-1A-interacting protein 1 (Homo sapiens) (Q5JTV8 whole entry, looked up): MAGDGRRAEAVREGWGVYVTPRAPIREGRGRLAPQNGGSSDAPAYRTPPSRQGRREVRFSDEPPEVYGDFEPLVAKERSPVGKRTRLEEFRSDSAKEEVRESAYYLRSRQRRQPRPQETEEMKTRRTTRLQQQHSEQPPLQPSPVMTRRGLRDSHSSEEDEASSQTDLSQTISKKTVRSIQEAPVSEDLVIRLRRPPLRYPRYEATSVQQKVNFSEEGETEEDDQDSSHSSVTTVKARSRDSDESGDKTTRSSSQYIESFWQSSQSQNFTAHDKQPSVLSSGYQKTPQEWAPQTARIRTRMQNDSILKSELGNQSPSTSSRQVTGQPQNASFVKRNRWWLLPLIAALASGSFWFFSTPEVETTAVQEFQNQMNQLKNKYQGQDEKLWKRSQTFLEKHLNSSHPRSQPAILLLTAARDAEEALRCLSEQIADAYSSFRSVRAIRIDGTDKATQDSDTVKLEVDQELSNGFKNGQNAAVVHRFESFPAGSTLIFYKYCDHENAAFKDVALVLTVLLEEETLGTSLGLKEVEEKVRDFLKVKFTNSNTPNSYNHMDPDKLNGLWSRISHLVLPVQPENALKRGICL

[20] = target: Alpha-bungarotoxin (Bungarus multicinctus) (UniProt P60615); assay: alpha-bungarotoxin binders on microarray, profiling panel, artefact control for SMM control protein annotation, biochemical, small-molecule microarray, Alexa647 label, 635/667 nm fluorescence (AID 1117); conditions: alpha-BTX-A647 binding fluorescence, higher = more signal
Chain of Alpha-bungarotoxin (Bungarus multicinctus) (P60615 whole entry, looked up): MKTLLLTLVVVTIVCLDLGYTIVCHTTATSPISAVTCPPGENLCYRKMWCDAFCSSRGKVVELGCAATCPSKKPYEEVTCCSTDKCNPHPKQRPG

| SMILES | composite z-score [1] | composite z-score [2] | composite z-score [3] | z-score [4] | composite z-score [5] | composite z-score [6] | composite z-score [7] | composite z-score [8] | composite z-score [9] | composite z-score [10] | composite z-score [11] | z-score [12] | composite z-score [13] | composite z-score [14] | composite z-score [15] | composite z-score [16] | composite z-score [17] | composite z-score [18] | composite z-score [19] | composite z-score [20] |
| --- | --- | --- | --- | --- | --- | --- | --- | --- | --- | --- | --- | --- | --- | --- | --- | --- | --- | --- | --- | --- |
| Cc1ccccc1C(O)C1C=CC2C(=O)N(Cc3ccccc3)C(=O)C2N1n1cnnc1 (stereo not given) | 0.996 | 0.363 | 0.118 | -0.512 (inactive) | 0.517 | 0.644 | -0.126 | 0.834 | 0.189 | 0.837 | 1.29 | -0.364 | -0.305 | 0.0712 | -0.535 | 0.0388 | 0.108 | 0.2 | 0.542 | 0.611 |
| O=C1O[C@@H](c2ccccc2)[C@@H](c2ccccc2)N2[C@@H](c3ccc(O)cc3)[C@]3(C(=O)Nc4ccc(C#CC5(O)CCCCCC5)cc43)[C@@H](C(=O)N3CCN(c4ncccn4)CC3)[C@H]12 | 0.479 | -0.125 | -0.127 | -0.453 (inactive) | 0.74 | 0.709 | -0.0042 | 0.639 | 0.226 | -0.293 | 1.4 | -0.843 | 0.114 | 1.03 | 0.137 | -0.0721 | 0.255 | 0.146 | 1.18 | 1.21 |
| O=C1O[C@H](c2ccccc2)[C@H](c2ccccc2)N2[C@H]1[C@@H](C(=O)N1CCCCCCC1)[C@]1(C(=O)Nc3ccccc31)[C@H]2c1ccc(O)cc1 | 2.04 | 2.68 | 1.79 | -0.365 (inactive) | 1.68 | 1.49 | 2 | 1.8 | 2.68 | 2 | 1.52 | -1.09 | 1.86 | 3.09 | 1.64 | 1.63 | 3.71 | 3.66 | 5.68 | 3.36 |
| COCCOC(=O)N1C(=O)[C@@]2(c3cc(C#Cc4ccc(OC)cc4)ccc31)[C@H](C(=O)N1CCc3cc(OC)c(OC)cc3C1)[C@H]1C(=O)O[C@H](c3ccccc3)[C@H](c3ccccc3)N1[C@@H]2c1ccc(O)cc1 | 0.404 | -0.0986 | -0.107 | -0.318 (inactive) | 1.06 | 1.21 | 0.465 | 0.649 | 0.644 | 0.837 | 1.13 | -0.246 | 0.582 | 0.111 | -0.575 | 0.0088 | 0.191 | -0.407 | 0.575 | 1.78 |
| CN1C(=O)C2C=CC(C(O)COCc3ccccc3)N(Nc3ccccc3)C2C1=O (stereo not given) | 0.867 | -0.109 | 0.285 | 1.43 (inactive) | 0.558 | 0.453 | 0.132 | 1.06 | 0.0378 | 1.18 | 0.372 | 0.74 | 0.0615 | -0.0981 | -0.57 | 0.0403 | -0.0793 | 1.03 | 0.661 | 0.347 |
| COCCOC(=O)N1C(=O)[C@@]2(c3cc(C#Cc4ccc(OC)cc4)ccc31)[C@H](C(N)=O)[C@H]1C(=O)O[C@H](c3ccccc3)[C@H](c3ccccc3)N1[C@@H]2c1ccc(OCCO)cc1 | 1.43 | -0.178 | -0.13 | -0.853 (inactive) | 1.42 | 1.33 | 0.769 | 1.34 | 0.631 | 0.343 | 1.42 | -2.25 | 0.746 | 0.894 | -0.454 | -0.0512 | -0.12 | 0.492 | 1.09 | 1.5 |
| NC(=O)[C@@H]1[C@H]2C(=O)O[C@H](c3ccccc3)[C@H](c3ccccc3)N2[C@H](c2ccccc2OCCO)[C@@]12C(=O)Nc1ccc(C#CCCO)cc12 | 1.03 | -0.302 | 0.54 | 0.305 (inactive) | -0.293 | -0.802 | -0.461 | 0.118 | -0.647 | 0.233 | 0.42 | -1.02 | -0.388 | 0.613 | 0.154 | -0.226 | -0.221 | -0.139 | 0.0571 | 1.18 |
| CC(C)(C)OC(=O)CC[C@@]1(C(=O)N2CCCCC2)N=C(c2ccc(OCCCO)cc2)O[C@@H]1c1ccccc1CN=[N+]=[N-] | 1.24 | 0.754 | 0.881 | -2.55 (inactive) | 0.56 | 0.53 | 0.0678 | 1.06 | -0.0065 | 0.534 | 1.46 | -2.36 | 0.0083 | 1.88 | 0.709 | 0.0629 | 0.199 | -0.685 | 2.04 | 2.27 |
| COC(=O)[C@@]1(Cc2ccc(F)cc2)[C@H]2c3cc(C(=O)N(C)C)n(CCSCCO)c3C[C@H]2CN1C(=O)c1ccccc1 | 0.74 | 0.983 | 1.02 | -1.22 (inactive) | 0.438 | 0.266 | 0.168 | 0.322 | -0.0642 | 0.655 | 0.0689 | -0.663 | -0.293 | 2.32 | 0.559 | -0.0977 | 0.123 | 1.6 | 0.51 | 0.224 |
| COCCOC(=O)N1C(=O)[C@@]2(c3cc(C#Cc4ccc(OC)cc4)ccc31)[C@H](c1ccc(OCCO)cc1)N1[C@H](c3ccccc3)[C@H](c3ccccc3)OC(=O)[C@H]1[C@@H]2C(N)=O | 1.27 | 0.654 | 0.608 | -0.372 (inactive) | 1.25 | 1.32 | 0.711 | 1.43 | 0.853 | 0.48 | 1.32 | -2.33 | 0.701 | 2.09 | 0.451 | -0.0792 | 0.296 | 0.683 | 1.36 | 2.23 |
| O=C1c2ccccc2[C@](Cc2ccccc2I)(C(=O)NC2CC2)[C@H](c2ccc(CO)cc2)N1Cc1ccccc1Cl | 0.453 | 0.831 | 0.995 | 0.119 (inactive) | 0.652 | 1.28 | -0.0191 | 0.345 | 0.0978 | 1.02 | 1.06 | -1.4 | -0.112 | 0.638 | 0.61 | -0.0701 | 0.755 | 0.139 | 0.747 | 0.09 |
| O=C1N(CCS(=O)(=O)c2ccccc2)c2ccccc2[C@H]2OC(c3ccc(OCCCO)cc3)=N[C@@]12CCS(=O)(=O)c1ccccc1 | 1.31 | 1.59 | 1.16 | -0.0214 (inactive) | 1.35 | 1.31 | 0.736 | 1.31 | 0.9 | 1.29 | 1.13 | 0.208 | 0.98 | 0.589 | 0.362 | 0.385 | 0.359 | 1.29 | 0.475 | 0.96 |
| C[C@@]1([C@@H](NC(=O)c2cccs2)c2ccc(-c3ccccc3)cc2)C[C@H]1C1CCCCC1 | 0.385 | -0.336 | 0.126 | -3.26 (inactive) | -0.728 | -1.74 | -0.84 | -0.671 | 0.0374 | 1.49 | -0.309 | -1.47 | -0.919 | 0.645 | 0.111 | -0.302 | -0.478 | 0.356 | 0.0643 | -0.344 |
| COC(=O)[C@]1(Cc2ccccc2CN=[N+]=[N-])N=C(c2ccc(OCCCO)cc2)O[C@@H]1c1ccccc1 | 1.15 | -0.0032 | 0.987 | -2.04 (inactive) | -1.34 | -1.08 | -1.46 | -0.869 | -1 | 0.53 | -1.61 | -3.19 | -1.63 | -0.103 | 0.128 | -0.228 | -0.0793 | -0.361 | -1.18 | 1.13 |
| [N-]=[N+]=NCc1ccccc1[C@H]1OC(c2ccc(OCCCO)cc2)=N[C@@]1(Cc1ccccc1N=[N+]=[N-])C(=O)N1CCCCC1 | 1.31 | 1.11 | 1.06 | 0.532 (inactive) | 1.42 | 1.29 | 0.363 | 1.25 | 0.256 | 1.23 | 1.46 | -2.19 | 0.291 | 1 | 0.289 | 0.132 | -0.157 | 1.76 | 1.44 | 1.3 |
